Here are results for 27 compounds from PubChem BioAssay AID651671 (Sanford-Burnham Center for Chemical Genomics, 2012).

The assay is described as follows: activation of alpha-dystroglycan glycosylation – single concentration, Pro5-aDG cells, confirmation (AID 651671).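 Note: cells exposed to compound for two days before detection; 0% = DMSO-treated Pro5 cells and 100% = DMSO-treated B10-LARGE cells.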 To be noted: alpha-DG glycosylation, IIH6 AlphaLISA, hits give high values, screened at 10 µM (by protocol), scaled to LARGE-overexpressing B10 cells as 100%. (In Alpha technology, singlet oxygen from a donor bead excites a nearby acceptor bead.)

The other results are listed elsewhere or left out. A number with no mark means an inactive call. The source made the active and inactive calls.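 Rule for the calls: active = activation of at least 7% in one or more replicates; inactive = the rest.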

Regarding `CCOC(=O)C1(CCOC)CCN(Cc2cc3ccccc3s2)CC1`, the activation was -0.438%.

In the case of `CC(C)C(=O)NCC(c1cccs1)S(=O)(=O)c1ccc(F)cc1` (configuration not stated), the activation was 0.3%.

Consider `Cc1cc(C)c2[nH]c(=O)c(CN(Cc3ccccc3)C(=S)NCCCN(C)C)cc2c1`, for which the activation is 1.74%.

As to `CC(C)OC(=O)CN1C(=O)C(=O)c2ccccc21`, the activation was 8.05% (active).

Take `CCc1ccccc1S(=O)(=O)Cc1ccc(C(=O)NCCc2ccccc2)o1`: the activation is -0.875%.

For `COc1cccc(C(=O)Nc2nnc(S(=O)(=O)N3CCCCC3)s2)c1`, the activation was -0.562%.

With `COc1ccccc1N1CCN(C(=O)c2cc(-c3ccc(Br)cc3)on2)CC1`, the activation is -0.683%.

As to `CN(C)CCCNC(=O)/C=C/c1ccc(OCc2c(F)cccc2Cl)cc1`, the activation was 8.53% (active).

As to `O=C(c1ccc(N2CCCC2=O)cc1)N1CCN(c2ccc(C(F)(F)F)cc2[N+](=O)[O-])CC1`, the activation is 1.5%.

Turning to `COc1ccccc1C1SCCN1C(=O)c1ccc([N+](=O)[O-])cc1` (configuration not stated), the activation is -0.592%.

As to `Nc1scc[n+]1Cc1cccc2cccnc12`, the activation was -0.533%.

As for `CN1CCN(S(=O)(=O)c2cccc(C(=O)Nc3sccc3C#N)c2)CC1`, the activation is 42% (active).

In the case of `Cc1cccc(CN2CCC(CNC(=O)Nc3ccc(F)c(Cl)c3)CC2)c1`, the activation is 11% (active).

For `O=C(NC(c1ccc(-c2ccccc2)cc1)c1cnccn1)C1CCN(CCOc2ccc(Cl)cc2Cl)CC1` (configuration not stated), the activation is 3.11%.

`CC(=O)Oc1cccc(N2C(=O)C3CC=C(Cl)CC3C2=O)c1` (configuration not stated): the activation is 0.562%.

For `Cc1ccc(NC(=O)CN(C)CC(=O)Nc2cccc(F)c2)cc1[N+](=O)[O-]`, the activation is 1.48%.

On to `COc1ccc(NC(=O)CSc2nnc(-c3ccccc3F)n2C2CC2)cc1S(N)(=O)=O`, for which the activation was -0.758%.

For the compound `Cc1ccc(NC(=O)c2ccc(Oc3ncccn3)cc2)cc1`, the activation was -0.983%.

As to `CCn1cc(CN2CCC(C(=O)Nc3cccc(-c4cccc(Cl)c4)c3)CC2)c(C)n1`, the activation is 9.24% (active).

For `O=c1ccc2cc(S(=O)(=O)N3CCN(c4ccccc4)CC3)ccc2o1`, the activation was -0.742%.

For the compound `CC(C)c1cc(Cn2c3ccccc3c(=O)n2C(C)Cn2cc(C3CC3)nn2)on1` (configuration not stated), the activation is 0.475%.

As for `CCOc1ccccc1Nc1nnc(SCC(=O)NCC2CCCO2)s1` (configuration not stated), the activation was 0.625%.

On to `CCOc1ccc(OCC(=O)Nc2c3c(nn2C(C)(C)C)CS(=O)(=O)C3)cc1`, for which the activation is 0.637%.

For the compound `OC[C@@H]1CN(Cc2ccc(-c3ccccc3)cc2)C[C@H](n2cnc3c(NC4CCCC4)ncnc32)O1`, the activation is 4.21%.

For the compound `CCCn1c(=N)n(CC(=O)c2ccc(Cl)c(Cl)c2)c2ccccc21`, the activation is 11% (active).

For `COc1cc(CNCCN(C)C)ccc1OCc1c(F)cccc1Cl`, the activation is 6.71% (active).

`CN(Cc1ccccc1)CC(O)COc1ccc(CNCc2cc3ccccc3s2)cc1` (configuration not stated): the activation was 0.15%.
